# Screening data: PubChem, National Center for Advancing Translational Sciences (NCATS)
# Only a selection was taken, and hits are over-represented in it overall.
# RE007 growth inh: less growth of the S. pombe RE007 Vpr strain; S. pombe RE007 Vpr strain, BacTiter-Glo ATP luminescence, 24 h; Potency, µM (doses to about 92.2 µM), most hits filed as inhibitors; actives 0.21% (n = 360,000); AID 651644; active = well fitted falling curve with a large enough effect; inconclusive = small, poorly fitted or top-dose-only effect; inactive = no such curve, though single readings can be large or run the other way; also: nearly all actives have a fitted effect of over 50% in size
#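 Fission yeast strain RE007, carrying one chromosomally integrated HIV-1 vpr copy, was seeded at OD 0.01 in PMG+AL medium with 23 nL pinned compound. After 24 h at 30 °C and 99% humidity, viability was read by BacTiter-Glo luminescence.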
# FBPA Giardia inh: blocks Giardia fructose-bisphosphate aldolase activity; purified Giardia FBPA; Potency, µM (doses to about 59.6 µM), most hits filed as inhibitors; actives 0.71% (n = 290,000); AID 2451; also: nearly all actives have a fitted effect of over 55% in size
# Target sequence (A8B2U2 whole entry, looked up): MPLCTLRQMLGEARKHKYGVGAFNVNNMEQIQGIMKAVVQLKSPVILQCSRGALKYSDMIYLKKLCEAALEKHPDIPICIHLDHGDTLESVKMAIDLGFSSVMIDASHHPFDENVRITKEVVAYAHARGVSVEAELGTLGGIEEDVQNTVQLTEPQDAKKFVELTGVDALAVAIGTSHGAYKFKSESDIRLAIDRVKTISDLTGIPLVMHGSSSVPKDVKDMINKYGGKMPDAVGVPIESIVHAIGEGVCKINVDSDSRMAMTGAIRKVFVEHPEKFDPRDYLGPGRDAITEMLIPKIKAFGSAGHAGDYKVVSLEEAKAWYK
#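 Giardia FBPA (40 nM reagent) was preincubated 10 min at RT with compound (up to 57.5 uM final), then substrate plus GAPDH/TPI/NAD/arsenate coupling system with diaphorase/resazurin was added; resorufin fluorescence (525/598 nm) was read after 20 min.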
# Cycloheximide cs: counter-screen for Shiga toxin inhibitors: cycloheximide protein synthesis inhibition. cell reporter, cycloheximide protein synthesis inhibition counterscreen. max response, %. actives 12% (n = 300,000). AID 2314; in the data active = max response mostly above about 13%, no sharp cut-off; inactive = mostly below about 14%; also: read at 38.3 µM for the half of the compounds with a filed dose
# TbPYK inhibitor: blocks Trypanosoma brucei pyruvate kinase; Potency, µM (top dose mostly 76.8 µM), most hits filed as inhibitors; actives 0.12% (n = 410,000); TbPYK enzyme, Kinase-Glo Plus ATP luminescence, 45 min; AID 624173; also: nearly all actives have a fitted effect of over 50% in size
#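 Screened from lowest to highest concentration, compounds were pinned into TbPYK/substrate mixtures, and ADP (130 uM final) was added. Plates sat at room temperature for 45 min prior to Kinase-Glo Plus detection by luminescence.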
# LmPK inh: LmPK (Leishmania mexicana) enzyme inhibition | Q27686 | purified LmPK, Kinase-Glo ATP luminescence, 1 h | Potency, µM (doses to about 57.5 µM), actives largely listed as inhibitors | actives 0.37% (n = 290,000)
#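 qHTS format; LmPK 0.1 nM; substrates PEP 0.5 mM and ADP 0.1 mM. One-hour room-temperature incubation, then coupled luciferase luminescence; 0.5 nM enzyme wells mark activation.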
# Shiga inhibitor: blocks Shiga toxin action in Vero cells; inhibition, % at 38.7 µM; actives 9.2% (n = 290,000); Vero cells, Shiga toxin protein synthesis inhibition reporter; AID 2315; in the data active = inhibition mostly above about 28%, no sharp cut-off; inactive = mostly below about 43%
# A number is an active result; i = inactive; ? = inconclusive; nt = not tested or not shown; + = active, no number; [ ] = dose if it differs, or a comment. Unless noted, calls follow the shape of the dose curve; as a rule, active = well fitted curve in the direction sought with a large enough effect; inconclusive = small, poorly fitted or top-dose-only effect, or another doubt; inactive = no such curve, though single readings can be large; an effect the other way counts as inactive or inconclusive.
SMILES,RE007 growth inh,FBPA Giardia inh,Cycloheximide cs,TbPYK inhibitor,LmPK inh,Shiga inhibitor
COC(=O)CCN(c1ccccc1)C(CNS(=O)(=O)c1ccccc1)c1ccccc1 (centres undefined),nt,nt,nt,i,nt,nt
Cc1ccc(C(C(=O)NCc2ccco2)N(C(=O)CNC(=O)c2cccs2)c2c(C)cccc2C)cc1 (centres undefined),i,i,i,i,i,i
CCC1CCCCN1C(=O)Cn1c(=O)n(-c2ccccc2C(F)(F)F)c(=O)c2c(C)c(C(=O)N(C)C)sc21 (centres undefined),nt,nt,nt,i,nt,nt
O=C(COc1ccc2ccccc2c1)N1CCN(c2ccccc2)CC1,i,nt,nt,i,nt,nt
Cc1cc(Cl)c2oc(C(=O)NC3CCC(O)CC3)c(C)c2c1 (centres undefined),i,i,21,i,i,nt
CCc1cccc(NC(=O)Cn2nc(-c3cc(C)ccc3C)ccc2=O)c1,nt,nt,nt,i,nt,nt
Cc1ccc(NC(=S)Nc2nc(CC(=O)Nc3ccccc3)cs2)cc1,i,i,13.7,i,i,i
Cc1nn2c(N3CCOCC3)cc(C(C)(C)C)nc2c1-c1ccc(Cl)cc1,i,i,i,i,i,i
N#Cc1cc(-c2ccccc2)cnc1Sc1ccccc1,i,i,27,i,i,55
COC(=O)C1=C(C(=O)OC)[C@@H]2N(Cc3ccccc3)c3ccccc3[C@@]23C[C@@H](C(=O)OC)N(S(=O)(=O)c2ccc(Br)cc2)C3=N1,nt,i[12.9 µM],nt,nt,i[11.5 µM],nt
CS(=O)(=O)N1CCC2(CC1)CN(c1ccccn1)C2,nt,i,nt,i,nt,nt
BrCC1C[n+]2c(SCc3ccccc3)nc3sc4c(c3c2O1)CCCC4 (centres undefined),i,i,30.6,i,i,80.3
Cn1nccc1C(=O)OCC(=O)Nc1ccccc1,i,i,i,i,i,i
CCOC(=O)C/C(C)=N/NC(=O)Nc1ccccc1,i,i,39.6,i,i,+
Cc1[nH]cnc1C(=O)N/N=C/c1c(Cl)cccc1Cl,?,i,36,?,?,i
O=C(c1ccccc1)c1nn(-c2ccc(Cl)cc2)c(=O)cc1C(F)(F)F,i,i,12.9,i,i,32.9
CC1=NN(c2ccccc2)C(=O)/C1=C\c1cc(C)n(C)c1C,i,i,29,i,i,49
O=C(NCc1ccc(Cl)cc1)C(=O)c1cn(CC(=O)N2CCOCC2)c2ccccc12,i,nt,i,i,i,i
CN(C)c1ccc(C(=O)c2ccccc2)cc1,?,i,26,i,i,i
O=C(CCc1nnc(-c2ccsc2)o1)NCc1ccccc1OC(F)(F)F,i,i,10.5,i,i,i
CC(=O)N1CCc2cc(S(=O)(=O)NC(CC(C)C)C(=O)NCCc3ccccc3)ccc21 (centres undefined),nt,nt,nt,i,nt,nt
CC1CCCCC1NC(=S)NC(=O)c1sc2ccccc2c1Cl (centres undefined),i,i,12,i,i,i
N#Cc1c(/N=C/c2ccc(-c3ccccc3C(=O)O)o2)sc2c1CCCC2,?,i,60,i,i,111
CC(C)CN1CCCC2(CCN(C(=O)c3cccc(F)c3)CC2)C1,nt,i,nt,i,nt,nt
C[C@@H](c1ccccc1)N1C(=O)[C@H]2[C@@H]3[C@H](O)C=CC(=O)[C@H]3CC[C@H]2C1=O,nt,i[12.9 µM],nt,nt,nt,nt
SMILES,RE007 growth inh,FBPA Giardia inh,Cycloheximide cs,TbPYK inhibitor,LmPK inh,Shiga inhibitor
CC(=O)N1N=C(c2ccco2)CC1c1ccc(C)cc1 (centres undefined),i,i,i,i,i,i
CC(C)(C)CC(=O)NC(=S)Nc1ccccc1C(F)(F)F,i,i,i,i,i,i
Cc1noc(C)c1C(=O)N1CCC[C@@]2(CCN(c3ncccn3)C2)C1,nt,i,nt,i,nt,nt
Cc1ccc(C)c(CN2C(=O)c3ccccc3Sc3ccc(C(=O)NCc4ccco4)cc32)c1,nt,nt,nt,i,nt,nt
Cc1cccc(C(=O)Nc2nc(-c3ccc(Br)cc3)ns2)c1,nt,nt,nt,i,nt,nt
O=C(COc1ncnc2scc(-c3ccc(Cl)cc3)c12)NCc1ccco1,i,i,i,i,i,53
O=[N+]([O-])c1ccc(N/N=C/c2cn(-c3ccccc3)nc2-c2ccccc2)cc1,i,i,i,i,i,31
O=C(Nc1cccc(-c2nc3ncccc3o2)c1)c1cc2ccccc2o1,i,i,22,i,i,85
O=C(NC(=S)NCc1ccccc1)c1cccnc1,i,i,i,i,i,i
COc1ccc(NC(=S)NCc2ccc(Cl)cc2)c(OC)c1,i,i,15,i,i,nt
O=C(CSc1nncn2c1cc1sccc12)Nc1ccc(Br)cc1F,nt,nt,nt,i,nt,nt
C=C1C(C2(C)C=CC(=O)C(C)(C)C2CC(=O)OC)CC[C@@]2(C)C(c3ccoc3)OC(=O)C3OC132 (some centres undefined),nt,i,nt,nt,nt,nt
COc1ccc(NCc2cc3cc4c(cc3n(CC(=O)Nc3ccc(C)cc3)c2=O)OCO4)cc1,nt,nt,nt,i,nt,nt
CCc1ccc(NC(=O)Cn2c(=O)n(-c3ccc(OC)cc3)c(=O)c3ccc(C(=O)NCc4ccc(C)cc4)cc32)cc1,nt,nt,nt,i,nt,nt
COC(=O)CC1=COC2OCC3=CC[C@@H]1C32 (some centres undefined),nt,i[12.9 µM],nt,nt,nt,nt
COn1c(=O)c(-c2cccs2)[n+]([O-])c2ccccc21,i,i,20,i,i,i
COc1cc(C=C2CN(C)C(=O)C2=O)ccc1O,i,nt,nt,i,nt,nt
CC(C)(C)NC(=S)Nc1ccc(Br)cc1,i,i,32,i,i,58
COc1cccc(/C=C2\Oc3cc(OCC(=O)N4CCCCC4)ccc3C2=O)c1OC,i,i,i,i,i,45
C/C(=N\Nc1nncc2ccccc12)c1ccc(O)cc1,i,i,28.0,i,i,53.9
CCC1=C2CC[C@H]3C(=O)N(c4ccccc4)C(=O)[C@H]3[C@H]2[C@@]2(C)C(=O)N(CC(=O)OC)C(=O)N2C1=O,nt,i,nt,nt,nt,nt
CCOc1ccc(CNS(=O)(=O)c2c(C(=O)N3CCC(C)CC3)c(C)n(C)c2C)cc1OC,nt,nt,nt,i,nt,nt
COc1ccc2nc(NC(=O)CN3C(=O)NC4(CCCCC4)C3=O)sc2c1,i,nt,17,i,i,i
O=C(COc1ccccc1)N1CCCCCCC1,i,i,i,i,i,i
CCOC(=O)c1cnc2c(C#N)c(C)nn2c1-c1ccccc1,i,i,i,i,i,i
SMILES,RE007 growth inh,FBPA Giardia inh,Cycloheximide cs,TbPYK inhibitor,LmPK inh,Shiga inhibitor
COc1cc(NS(=O)(=O)c2ccc(N)cc2)nc(C)n1,nt,nt,nt,i,nt,nt
COc1c(C)cccc1C(=O)NC(=S)Nc1ccccc1N1CCCC1,i,nt,29.8,i,i,i
O=C(C=Cc1ccccc1O)c1ccccc1O,35µM,nt,nt,i,nt,nt
O=C(Nn1cnc2ccccc2c1=O)c1ccccc1F,i,i,11,i,i,i
CC(Nc1nc2ccccc2n2cnnc12)c1ccccc1 (centres undefined),i,i,19.8,i,i,35.3
CCCS(=O)(=O)c1nc(S(=O)(=O)c2ccc(C)cc2)c(N(C)Cc2ccccc2)s1,nt,nt,nt,i,nt,nt
O=C(C1CCN(Cc2ccc(OCc3ccccc3)cc2)CC1)N1CCCC1,i,i,27,i,i,i
COc1ccccc1C(=O)N/C(=N/c1nc(C)cc(C)n1)Nc1ccccc1,?,i,12,i,i,i
CCOc1cc(/C=C2\CCC/C(=C\c3cc(Cl)c(O)c(OCC)c3)C2=O)cc(Cl)c1O,i,i,23,i,i,i
Cc1ccc(/C=N/NC(=O)Cc2cccs2)o1,i,i,i,i,i,i
